# Screening results deposited in PubChem by National Center for Advancing Translational Sciences (NCATS).
# The list is not random: actives were taken first. Their share in the collection is about 19%.
# HT1080 IDH1KD tx: HT-1080 IDH1 knockdown cell toxicity (counter line) | HT-1080 IDH1 knockdown viability, ATP luminescence, 48 h | Potency, µM (titrated, usually from 46.1 µM), for inactives: at the top dose activity, negative = toxicity, most hits filed as cytotoxic | actives 2% (n = 360,000) | AID 686971;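 further: potency means the concentration at half of the fitted maximal effect; 0% = DMSO wells and -100% = cell-free medium wells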
#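 Cytotoxicity counter-line: IDH1KD HT-1080, 48 h, CellTiter-Glo. Curves classed by r2, magnitude and activity.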
# IL1B secr inh: blocks inflammasome-driven IL-1 beta release; THP-1 LPS/ATP IL-1B secretion, AlphaLISA, 16 h; stronger effect = lower value; activity change, % at 57.5 µM; actives 4.7% (n = 360,000); AID 743279; in the data active means activity change below about -50%; inconclusive means mostly about -30% to -49%
#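 THP-1 cells pretreated 1 hr with compounds (up to 57.5 uM final), then stimulated with LPS (250 ng/mL final) plus ATP (1.25 mM final); secreted IL-1B measured by AlphaLISA after 16 hr, decreased signal indicating inhibition.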
# TDP1 cell noCPT: qHTS for Inhibitors of human tyrosyl-DNA phosphodiesterase 1 (TDP1): qHTS in cells in absence of CPT. Potency, µM (top dose mostly 46.2 µM), inactives show top-dose activity change, negative = growth inhibition, hits mostly inhibitors. AID 686978, 2013. DT40 Tdp1-/- hTDP1 cells, no CPT, ATP luminescence, 48 h. actives 15% (n = 420,000); further: potency means the concentration at half of the fitted maximal effect; nearly all actives have a fitted effect of over 55% in size
#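 Growth of hTDP1-complemented DT40 Tdp1-knockout cells is measured by ATP luminescence after at least 48 hr compound exposure at 37 °C, with DMSO substituting for the 20 nM CPT used in the parallel screen.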
# HT1080-NT tox: kills 2HG-producing HT-1080-NT fibrosarcoma cells; HT-1080-NT fibrosarcoma viability, CellTiter-Glo ATP luminescence, 48 h; Potency, µM (doses to about 46.1 µM), inactives show at the top dose activity, negative = less viability, actives largely listed as cytotoxic; actives 1.6% (n = 360,000); AID 686970;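 further: NT is the 2HG producing partner of a matched IDH1 knockdown line; potency means the concentration at half of the fitted maximal effect; 0% = DMSO-treated cells and -100% = media-only wells without cells; nearly all actives have a fitted effect of over 55% in size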
#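 Viability of the 2HG-overproducing fibrosarcoma line after 48 hours of compound exposure at 37 degrees C was determined by luminescence with CellTiter-Glo, and concentration-effect curves were then fitted and categorized.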
# TDP1 cell CPT: DT40-hTDP1 cell growth loss with CPT | chicken DT40 Tdp1-/-;hTDP1 cells + 20 nM CPT, ATP luminescence, 48 h | Potency, µM (highest dose often 46.2 µM), for inactives: at the top dose activity change, negative = growth inhibition, hits mostly inhibitors | actives 12% (n = 420,000); further: potency means the concentration at half of the fitted maximal effect; nearly all actives have a fitted effect of over 55% in size
#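 Chicken DT40 Tdp1-/- cells complemented with human TDP1, 400 cells/well, exposed to compounds plus 20 nM camptothecin for at least 48 h at 37 C; viability read as ATP content by CellTiter-Glo luminescence.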
# Starred values were filed as active, the others as inactive; ? = inconclusive; nt = no result shown; [ ] = remark or other dose. Unless noted, the call rests on the fitted dose curve; in most records, active means well fitted curve in the direction sought with a large enough effect; inconclusive means small, poorly fitted or top-dose-only effect, or another doubt; inactive means no such curve, though single readings can be large; an effect the other way counts as inactive or inconclusive. Unless noted, on the % scale 0 is the no-effect control and ±100 the full control effect.
SMILES,HT1080 IDH1KD tx,IL1B secr inh,TDP1 cell noCPT,HT1080-NT tox,TDP1 cell CPT
NC(=O)NC(=O)COC(=O)c1cccnc1Nc1ccccc1F,-0.8%,-25.3,-6.4%,-3.8%,-4.6%
COc1ccc(/C=C2\SC(=S)N(CCCC(=O)N3CCOCC3)C2=O)cc1,-14.6%,-9.5,?,-5.7%,?
OC(CNCc1ccccc1)COCc1ccc(Cl)cc1 (configuration not stated),-15.6%,-13.5,-4.8%,-27.5%,6.6%
COc1ccc2nc(NS(=O)(=O)c3ccc(C)cc3)c(Nc3cc(Cl)ccc3OC)nc2c1,nt,nt,23.1µM*,nt,?
O=C1N=C(N2CCCCC2)S/C1=C\c1ccc(Cl)cc1,6.0%,0.0,?,13.7%,?
CCOC(=O)c1cc2c(nc1C)-c1cc(Cl)cc(Cl)c1OC2O (configuration not stated),-16.2%,12.5,?,-25.6%,?
CNc1ncnc2ccc(-c3ccccc3C)cc12,nt,nt,23.1µM*,nt,13µM*
Cc1c(Cl)cccc1NC(=S)NC1CCCC1,6.5%,8.6,-17.4%,9.0%,-1.1%
CN1CCCCC1CCN1c2ccccc2Sc2ccc(S(C)=O)cc21 (configuration not stated),?,-51.8*,?,?,?
CCCCN1C(=O)C(CC(=O)NC2CCCCC2)CC(C(=O)N2CCCCCC2)=C1C (configuration not stated),-4.7%,nt,6.1%,1.5%,-7.7%
CCOc1ccc(S(=O)(=O)Nc2cc(OC)ccc2OC)cc1,?,-3.6,0.326µM*,0.184µM*,0.366µM*
CCC(C(=O)NCc1ccccc1Cl)n1nc(C)c2sc3ccccc3c2c1=O (configuration not stated),nt,nt,?,nt,18.4µM*
CCN(CC)CCCn1c2c(c(SCC(=O)N3CCc4ccccc43)nc1=O)CCC2,-15.8%,-14.1,-3.3%,-3.0%,18.6%
CCSc1nn(CC(=O)Nc2ccc(C(=O)OC)cc2)c(N)c1S(=O)(=O)c1ccc(C)cc1,nt,nt,20.6µM*,nt,16.4µM*
C=CCOc1ccccc1CN1CCCC(CCC(=O)N(C)CCc2ccccn2)C1 (configuration not stated),2.4%,6.7,2.4%,0.6%,2.8%
Cc1cccc(C)c1NC(=O)c1cc(S(=O)(=O)N2CCc3ccccc32)cn1C,2.9%,16.0,-22.7%,16.1%,-2.8%
CCCn1c2ccc(F)cc2c2nnc(NN)nc21,-23.3%,7.0,?,-6.4%,?
CCOC(=O)c1cc(-c2ccncc2)nc2c1c(C)nn2C,?,?,18.4µM*,?,?
CCOC(=O)C1(Cc2cccc(OC)c2)CCN(Cc2cccc(O)c2)CC1,-4.0%,?,?,-5.4%,-17.2%
Cc1ccc(CNC(=O)CCCn2c(=O)c3ccccc3n(Cc3ccc(Cl)cc3)c2=O)cc1,nt,nt,-25.9%,nt,-8.2%
O=C(O)CSCC(=O)N1CCN(c2ncnc3scc(-c4ccccc4)c23)CC1,0.0%,15.8,2.9%,12.9%,0.6%
COC(=O)CCc1cccc(CCC(=O)OC)c1,4.6%,0.0,-1.6%,7.5%,7.0%
COc1ccc(-c2nc3c4ccccc4ccn3c2Cc2ccc(C)cc2)cc1OC,?,-12.9,20.6µM*,?,?
Cc1c(C(=O)N2CCCC2)oc2c1-c1nn(CC(=O)NCc3ccccc3Br)cc1CC2,nt,nt,20.6µM*,nt,?
COc1cc(/C=N/NC(=O)c2ccc(CSc3nncn3C)cc2)cc(OC)c1O,18.4%,-10.1,-0.8%,0.1%,-6.9%
SMILES,HT1080 IDH1KD tx,IL1B secr inh,TDP1 cell noCPT,HT1080-NT tox,TDP1 cell CPT
C=CCc1cccc2cc(-c3nc4ccc(C)cc4[nH]3)c(=O)oc12,nt,nt,-20.2%,nt,-3.1%
CCOC(=O)C1(CCCc2ccccc2)CCN(C(=O)c2cnn(CC)c2)CC1,-2.4%,-23.6,18.4µM*,-7.9%,25.9µM*
Cc1nc2ccccc2nc1OCC(=O)NCc1ccc2c(c1)OCO2,?,2.7,7.31µM*,-5.9%,14.6µM*
COc1cc(C(C)=O)ccc1OCC(=O)Nc1cc(C)on1,13.2%,-2.5,-9.9%,0.2%,-4.8%
Cc1cccc(C(=O)NNC(=O)C2CCCCC2)c1O,-29.0%,18.2,23.1µM*,-0.4%,?
COc1cc(-c2cnc3c(NC=O)cc(-c4ccc(C)cc4)cn23)cc(OC)c1OC,?,111.8,0.103µM*,?,0.164µM*
O=C(N/N=C/c1cc(Cl)cc([N+](=O)[O-])c1O)c1cccc(S(=O)(=O)N2CCOCC2)c1,?,13.8,?,16.4µM*,-18.7%
CCC(C)NC(=O)C1(NC(=O)Nc2ccccc2)CCCCC1 (configuration not stated),0.0%,-0.6,18.4µM*,0.9%,16.4µM*
COc1ccc(F)cc1-c1cc(NC(C)=O)c2ncc(-c3cccc(C(F)(F)F)c3)n2c1,?,?,?,?,29.1µM*
O=C(CN1C(=O)C2CC=CCC2C1=O)Nc1ccc(OC(F)(F)F)cc1 (configuration not stated),-4.6%,5.9,0.8%,1.0%,?
NC(=S)N/N=C1\CCOc2ccc(F)cc21,?,?,16.4µM*,-7.8%,?
O=C(Nc1ccccc1)C1=C[C@@H](c2coc3ccccc3c2=O)C[C@@H](OCc2ccc(CO)cc2)O1,-6.1%,3.9,14.6µM*,-1.1%,?
OCCN1CCN(c2ncnc3ccc(Br)cc23)CC1,-13.0%,-23.6,4.11µM*,0.2%,-89.4%
FC(F)(F)c1cccc(CNC(=S)Nc2ccccc2)c1,-2.4%,-79.0*,16.4µM*,-21.8%,?
CCOC(=O)C1=CC[C@@H](c2ccccc2Cl)N(S(=O)(=O)c2ccc(C)cc2)[C@H]1C(=O)OCC,-12.3%,-1.0,20.6µM*,-2.4%,?
Nc1nc2ccccc2n1Cc1ccc(Cl)c(Cl)c1,?,-91.7*,?,?,?
Cc1cc(C(Br)(Br)Br)nc2ccccc12,nt,nt,2.51µM*,nt,2.51µM*
